Data as given in PubChem BioAssay AID1851 (National Center for Advancing Translational Sciences (NCATS), 2009).
Screen size: about 16,000 compounds; about 2,600 (16%) were called active. About 20% were inconclusive and are not listed. The call rests on the fitted dose curve; in most records, active means well fitted curve in the direction sought with a large enough effect; inconclusive means small, poorly fitted or top-dose-only effect, or effect the other way; inactive means no such curve, though single readings can be large or run the other way. A selection follows.

The molecules below were run against Cytochrome P450 2D6 (Homo sapiens) (UniProt P10635) (assay: Cytochrome panel assay with activity outcomes). Conditions: recombinant CYP, pro-luciferin dealkylation, luminescence, p450-cyp2d6; series mostly up to 57.1 µM; activity, negative = inhibition: at the top concentration.
On the % scale 0 is the no-effect control and ±100 the full control effect.

Chain of Cytochrome P450 2D6 (Homo sapiens) (P10635 whole entry, looked up): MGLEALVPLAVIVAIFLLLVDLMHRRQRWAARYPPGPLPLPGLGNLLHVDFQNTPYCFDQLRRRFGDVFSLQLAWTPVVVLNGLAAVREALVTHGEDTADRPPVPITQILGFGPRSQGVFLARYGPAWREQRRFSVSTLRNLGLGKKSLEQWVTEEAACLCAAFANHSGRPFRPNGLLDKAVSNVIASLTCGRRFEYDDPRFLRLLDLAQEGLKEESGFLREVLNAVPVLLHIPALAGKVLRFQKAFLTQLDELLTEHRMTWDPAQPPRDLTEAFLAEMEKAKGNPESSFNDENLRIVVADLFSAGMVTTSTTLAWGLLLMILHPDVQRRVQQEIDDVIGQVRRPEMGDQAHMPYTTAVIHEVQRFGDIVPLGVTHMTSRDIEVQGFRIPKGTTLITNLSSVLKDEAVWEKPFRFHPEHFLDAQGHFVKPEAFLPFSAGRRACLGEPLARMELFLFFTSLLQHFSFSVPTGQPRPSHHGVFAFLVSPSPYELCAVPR

Row | SMILES | activity, negative = inhibition | AC50
1 | CC(=O)N1CCC[C@@]2(CCN(c3ccncc3)C2)C1 | -5.51% (inactive) | –
2 | Cc1ccc2nc(NC(=O)CSc3nc4c(c(=O)n3C)SC(C)C4)sc2c1 (stereo unspecified) | -9.43% (inactive) | –
3 | COc1ncc2nc(-c3ccc(F)cc3)c(=O)n(Cc3ccc(F)cc3)c2n1 | 1.19% (inactive) | –
4 | O=Nc1ccc(NOC(=O)c2ccc(Br)cc2)cc1 | 8.91% (inactive) | –
5 | CO[C@@H]1/C=C\CC(=O)N[C@@H](C)C(=O)OC[C@@H](OC)[C@H](C)/C=C\CC(=O)OC[C@H]1C | 10.8% [at 11.4 µM] (inactive) | –
6 | CCCS(=O)(=O)N1CCN(CC2CC=CCC2)CC1 (stereo unspecified) | – | 1.12 µM (active)
7 | COc1cc(N)c(Cl)cc1C(=O)CCC1CCN(CCNS(C)(=O)=O)CC1 | – | 12.6 µM (active)
8 | CC(NC(=O)c1ccc(Cn2cc([N+](=O)[O-])cn2)o1)c1ccccc1 (stereo unspecified) | -9.64% (inactive) | –
9 | CCOc1ccc(C(C)=O)cc1N1C(=O)C2C3C=CC(C3=C(C)C)C2C1=O (stereo unspecified) | -2.5% (inactive) | –
10 | COc1ccc2[nH]cc(CCNc3ccnc(-c4ccoc4)n3)c2c1 | – | 12.6 µM (active)
11 | Cc1nc2cnc(N(C)C)nc2n(Cc2ccc(F)cc2)c1=O | -8.58% (inactive) | –
12 | O=C1OC(OC2CCCCC2)(c2ccccc2)c2ccccc21 (stereo unspecified) | 0.0819% (inactive) | –
13 | N#Cc1ccc(CN2CCC3(CC2)CCN(C(=O)c2ccncc2)CC3)cc1 | – | 6.31 µM (active)
14 | CCCn1c(=O)c2c(ncn2C)n(CCC)c1=O | 2.92% (inactive) | –
15 | CCNC(=O)c1ccc(-n2nc(C)cc2-c2ccccc2)cc1 | 6.71% (inactive) | –
16 | O=C(CCN1CCc2ccccc2C1)Nc1ccc(F)cc1 | – | 2.24 µM (active)
17 | CCCCNC(=O)CCC(=O)Nc1ccc2nc(N3CCOCC3)cc(C)c2c1 | 0.308% (inactive) | –
18 | C=C[C@@]1(C)CC(=O)[C@@]2(O)[C@@]3(C)[C@@H](O)CCC(C)(C)[C@@H]3[C@H](O)[C@H](OC(C)=O)[C@@]2(C)O1 | 13.2% (inactive) | –
19 | CS(=O)(=O)N1CCC2(CCN(Cc3nccs3)CC2)CC1 | 7.26% (inactive) | –
20 | Cc1ccc(CNC(=O)C2CCC(=O)N2C2CCCCC2)cc1 (stereo unspecified) | -21.6% (inactive) | –
21 | CCCCNC(=O)CCn1c(=S)[nH]c2cc3c(cc2c1=O)OCO3 | -7.86% (inactive) | –
22 | Cc1ccc(-c2ccc(=O)n(CC(=O)NCCN3CCCCC3C)n2)cc1 (stereo unspecified) | – | 2 µM (active)

Row | SMILES | activity, negative = inhibition | AC50
23 | Cc1ccc(OCCCC(=O)Nc2ccccc2C(F)(F)F)cc1 | -17.2% (inactive) | –
24 | Cn1ncc(C#N)c1NC(=O)C1CC(c2ccc(Cl)cc2)=NO1 (stereo unspecified) | – | 3.98 µM (active)
25 | Cc1ccc(NC(=O)CCC(=O)NNC(=O)c2cccs2)c(C)c1 | -9.16% (inactive) | –
26 | CC(C)C(C(=O)O)N1C(=O)/C(=C/C=C/c2ccco2)SC1=S (stereo unspecified) | 8.03% (inactive) | –
27 | CCOc1ccc(-c2nnc3n2N=C(c2ccc(OC)cc2)CS3)cc1 | 3.29% (inactive) | –
28 | CCN(CCCNC(=O)CC(C(=O)N1CCc2ccccc21)n1ccnc1)c1ccccc1 (stereo unspecified) | – | 3.98 µM (active)
29 | CN1CCN(c2ccncc2S(=O)(=O)N2CCN(C)CC2)CC1 | 0.642% [at 11.4 µM] (inactive) | –
30 | CCc1cccc(NC(=O)CN(C)S(=O)(=O)c2cnc[nH]2)c1 | -12.6% (inactive) | –
31 | CC(C)Cn1c(N)c(C(=O)CSc2ccc3c(c2)OCCO3)c(=O)n(C)c1=O | -14.7% (inactive) | –
32 | O=C(Cc1ccccc1)NC(=S)Nc1cc(C(F)(F)F)ccc1Cl | 0.576% (inactive) | –
33 | CCCCCOC(=O)CSc1nnc(-c2ccccc2)c(=O)[nH]1 | 16.4% (inactive) | –
34 | O=c1c(-c2cc(F)cc(F)c2)nc2cnc(N3CCNCC3)nc2n1Cc1cccs1 | -1.74% (inactive) | –
35 | Cc1ccc(Cn2cnc3c(nnn3Cc3ccc(Cl)cc3)c2=O)cc1 | 11.9% (inactive) | –
36 | C=C(C)COc1ccc(-c2n[nH]c(C)c2-c2ccc(OC)cc2)c(O)c1 | -87.9% (inactive) | –
37 | O=c1/c(=C\c2ccc(O)cc2)sc2n1C(c1ccccc1)C(c1ccccc1)=NN=2 (stereo unspecified) | 2.11% (inactive) | –
38 | Cc1ccc(C(=O)NCCNC(=O)CN2CCOCC2)cc1 | 5.57% (inactive) | –
39 | COc1ccc2c(=O)c(-c3ccccc3)c(C)oc2c1 | 1.82% (inactive) | –
40 | O=C(NCCN1CCN(C(=O)c2cc3ccccc3oc2=O)CC1)c1cc2ccccc2oc1=O | -6.33% (inactive) | –
41 | COc1cc(/C=N/NC(=O)c2cccc([N+](=O)[O-])c2)ccc1OCc1ccc(C)cc1 | -1.87% (inactive) | –
42 | CC(=O)Nc1nnc(S(N)(=O)=O)s1 | 2.74% [at 25.6 µM] (inactive) | –
43 | Cc1ccc(SCc2nnc(NC(=O)c3ccccc3)s2)cc1 | 2.7% (inactive) | –
44 | NC(=O)c1cc[n+](CC2=C(C(=O)[O-])N3C(=O)[C@@H](NC(=O)Cc4cccs4)[C@@H]3SC2)cc1 | -1.02% [at 25.6 µM] (inactive) | –

Row | SMILES | activity, negative = inhibition | AC50
45 | COCCNC(=O)C1CCN(S(=O)(=O)N2CCC3(CC2)OCCO3)CC1 | 24.2% (inactive) | –
46 | CC(=O)NNC(=O)C(O)(c1ccccc1)c1ccccc1 | 4.64% (inactive) | –
47 | COc1cc(CNCc2cccs2)ccc1OCC(N)=O | – | 2 µM (active)
48 | CCNC(=O)C/C(C)=N/NC(=O)C12CC3CC(CC(C3)C1)C2 | -13.3% (inactive) | –
49 | COc1cccc(-c2cncnc2NCc2ccccc2OC)c1 | – | 7.94 µM (active)
50 | COc1ccccc1CCn1c(=O)c(-c2cn(C)c3ccccc23)nc2cncnc21 | -10.1% (inactive) | –
51 | COc1ccccc1CNc1cc(-c2cccc(NS(C)(=O)=O)c2)ncn1 | -17.4% (inactive) | –
52 | CCSc1c(C(=O)NC)ccc2c1C(=O)c1ccccc1C2=O | -22.2% (inactive) | –
53 | Cc1cc(C)cc(-n2nnnc2-c2cn(C)nc2C(F)(F)F)c1 | -20.2% (inactive) | –
54 | Cc1ccc(OCC(=O)Nc2ccc(S(=O)(=O)Nc3onc(C)c3C)cc2)cc1 | -9.39% (inactive) | –
55 | OC[C@@H]1O[C@@H](n2cnc3c(NC4CCCC4)ncnc32)[C@H](O)[C@H]1O | -1.52% (inactive) | –
56 | CC(C)C(C(=O)NCC1CCCO1)N(Cc1ccco1)C(=O)CNS(=O)(=O)c1ccc(F)cc1 (stereo unspecified) | -2.69% (inactive) | –
57 | Cc1cc2cc(CNC(=O)CC(C)C)ccc2n1C | -0.54% (inactive) | –
58 | O=S1(=O)[C@H]([C@H]2CC3c4ccccc4C2c2ccccc23)[C@@H](N2CCCCC2)[C@@H]1c1ccccc1 | – | 3.16 µM (active)
59 | COC(=O)C1=C(NC(=O)c2cccs2)CCS1 | 12.9% (inactive) | –
60 | O=C(O)c1cc(-c2ccc(-c3ccccc3)cc2)nc2cc3ccccc3cc12 | -10.7% [at 11.4 µM] (inactive) | –
61 | COc1ccc(-c2nc3cnc(N(C)C)nc3n(Cc3cccs3)c2=O)cc1 | 0.378% (inactive) | –
62 | COc1ccc(O[C@H]2C=C[C@@H](c3ccccc3)O[C@H]2CO/N=C\C[C@@H]2C=C[C@H](OC(C)=O)[C@H](COC(C)=O)O2)cc1 | -5.75% [at 11.4 µM] (inactive) | –
63 | CCOC(=O)c1[nH]c(C(=O)O)c(CCC(=O)OC)c1C | 1.16% (inactive) | –
64 | COc1ccc2[nH]cc(CCNc3cc(-c4ccc(C(=O)N(C)C)cc4)ncn3)c2c1 | -19.7% (inactive) | –
65 | Cc1nc(C(=O)Nc2cccc(Cl)c2Cl)nn1-c1cc(OC(C)C)c(Cl)cc1Cl | 10.4% (inactive) | –
66 | C/C(=N\n1nnnc1Nc1ccccc1)c1ccc(N)cc1 | 2.96% (inactive) | –
